Measurements as given in PubChem BioAssay AID1259415 (National Center for Advancing Translational Sciences (NCATS), 2018).
Among all 410,000 compounds or so, about 18,000 (4.4%) were called active. About 7% were inconclusive and are not listed. This excerpt belongs to a sample that is enriched for actives. A number with no mark means an inactive call. No stated cut-off is given here; in the data, active means activity change below about -60%; inconclusive means no clear call, values can overlap the other calls; inactive means above about -39%.

Assay: qHTS Assay for inhibitors of the human cytomegalovirus (HCMV)
Details: HFF cells, HCMV-luciferase reporter, 72 h; at 57.5 µM; active compounds read low
Outline: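 Screen run at 2 compound doses on HFFs infected with reporter HCMV, MOI 1 PFU/cell. Luciferase activity from cell lysates at 72 h post infection gave inhibition relative to buffer-only and Salinomycin wells.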
On the % scale 0 is the no-effect control and ±100 the full control effect.

SMILES	activity change, negative = inhibition
CCN(C(=O)Cn1c(=O)nc(-c2ccccc2)c2cc(Cl)ccc21)c1cccc(C)c1	-20.1%
COc1cccc(NC(=O)COc2cccnc2[N+](=O)[O-])c1	9.93%
COc1ccc(S(=O)(=O)N2CCN(CC(=O)NCC3(N4CCOCC4)CCCCC3)CC2)cc1	-36.1%
CCOC(=O)c1nnn(CC(=O)NC(=O)Nc2ccccc2F)c1C(=O)OCC	11.6%
Cc1ccc(N2CCN(C(=O)CCc3c(C)nc4c(c3C)c(=O)n(C)c(=O)n4C)CC2)c(C)c1	-5.59%
C/C(=N\NC(=O)Cc1ccc(Cl)cc1)c1ccccn1	-98.9% (active)
Cc1ccc(C)c(NC(=O)c2ccc(OC(=O)c3ccco3)cc2)c1	71.3%
Cc1ccn(-c2cccc(-n3ccc(C)n3)n2)n1	65.3%
CC(Sc1cccc[n+]1[O-])C(=O)Nc1cccc(S(=O)(=O)N2CCOCC2)c1 (stereo not drawn)	28.7%
CCCCCCCCn1c2c(c(=N)c3c1CCC3)CCCC2	-99.4% (active)
CCN(CC)c1ccc(NC(=O)CN2CCN(CC(=O)Nc3ccc(Cl)cc3)CC2)cc1	18%
Cc1ccc(-c2nn(CCC(=O)Nc3ccc(Cl)c(Cl)c3)c(=O)c3ccccc23)cc1	-16.5%
COc1ccc(CN(Cc2ccco2)S(=O)(=O)c2ccc(S(=O)(=O)N3CCCC3)cc2)cc1	-62% (active)
O=C(Cn1cnc2ccccc2c1=O)NNC(=O)c1ccccc1F	-0.88%
CCOC(=O)[C@]12CCCC=C1N(Cc1ccc3c(c1)OCO3)C(=O)[C@H](CC(=O)NCc1cccs1)C2	6%
O=C1CCCC2=C1C(c1cccs1)n1nc(SCc3ccccc3)nc1N2 (stereo not drawn)	-15.6%
CC(C)(C)c1ccc(C(=O)N2CCC(c3nc(-c4ccc(S(=O)(=O)N5CCCC5)cc4)no3)CC2)cc1	-35.7%
CCOC(=O)c1cc2c(=O)[nH]c(C(Cl)(Cl)Cl)nc2o1	-14.4%
CC(C)(C)C(=O)COC(=O)c1cc(S(=O)(=O)N2CCCCC2)ccc1N1CCOCC1	-11.9%
Cc1ccccc1NC(=O)c1c(NC(=O)c2ccccc2F)sc2c1CCC(C)C2 (stereo not drawn)	-1.03%
O=C(Cc1ccccc1)N1CCN(C2CCCCCC2)CC1	31.1%
CCOc1ccccc1N1CCN(C(=O)c2ccc3[nH]c(C)c(C)c3c2)CC1	-4.04%

SMILES	activity change, negative = inhibition
COc1ccc(NC(=O)C(CC(C)C)NS(=O)(=O)c2ccc3c(c2)CCN3C(C)=O)cc1OC (stereo not drawn)	-16%
CCS(=O)(=O)N1CCC(N2CCN(c3ccccc3)CC2)CC1	12.5%
CCc1nn(CCCC(=O)NCc2ccccc2OC)c(=O)c2cc3occc3n12	0.686%
Cc1cc([N+](=O)[O-])c(NC2CCCCC2)c([N+](=O)[O-])c1	-18.1%
CCCSc1nc2sc3c(c2c(=O)n1-c1cccc(Br)c1)CC(C)(C)OC3	-0.221%
Cc1cccc(NC(=O)c2nc(S(=O)(=O)Cc3ccccc3)ncc2Cl)c1	-100% (active)
CCOc1ccc(NC(=O)CSc2nc3ccccc3c(=O)n2Cc2cccs2)cc1	-62.8% (active)
Cc1cc(C)n2nc(C(=O)Oc3ccc4c(c3)OCO4)nc2n1	12.7%
COc1ccc(NC(C)=O)cc1NC(=O)CN1CCN(c2ccc(F)cc2)CC1	-5.69%
Cc1cccc(NC(=O)CSc2nc(-c3ccco3)cc(C(F)(F)F)n2)c1C	1.83%
CCn1c(-c2cccnc2Cl)nc2cc(C)c(C)cc21	-25.4%
CCCCCCNCCn1cnc2c(N)ncnc21	-40%
O=S(=O)(c1ccc2nc(NCc3ccccc3Cl)ccc2c1)N1CCCCC1	-22.2%
O=C(NCc1ccccc1CN1CCCC1)c1cccc(S(=O)(=O)Nc2ccc(F)cc2)c1	56.8%
Fc1ccc(CSc2nnc(-c3cc4c(s3)-c3ccccc3CC4)o2)cc1	20.4%
COC(=O)c1sccc1S(=O)(=O)N(CC(=O)Nc1ccc(C)c(F)c1)c1ccc(C)c(C)c1	-9.21%
CCCCN(CC)C(=O)c1c[nH]c2ccc(S(=O)(=O)Nc3cccc(OC)c3)cc2c1=O	7.97%
CCCCCn1c(=O)[nH]c2cc(C(=O)NCCN(C)CCCC)ccc2c1=O	-33.3%
COc1ccc(CN2C(=O)C(NC(=O)c3cccc(C)c3)(C(F)(F)F)N=C2c2ccccc2)cc1 (stereo not drawn)	-8.44%
COc1cc(NC(=O)c2ccccc2NS(=O)(=O)c2ccc(Cl)s2)cc(OC)c1	-99.7% (active)
COc1cccc(CNC(=O)Cc2csc3nc(-c4ccccc4)cn23)c1	-6.98%
CC(C)=CCc1ccc(O)c(=O)cc1C(C)C	-101% (active)

SMILES	activity change, negative = inhibition
COc1ccc(Cl)cc1NC(=O)CCn1c(=O)c2cccn2c2ccccc21	4.3%
Cc1ccc2nc(CNC(=O)c3ccccc3)[nH]c2c1	61%
O=C(NCc1cccnc1)c1ccc(CS(=O)(=O)c2ccc(Br)cc2)o1	-24.5%
COc1ccccc1CNc1nc(Nc2ccccc2Cl)c2sccc2n1	-67.2% (active)
Cc1nnc(SCC(=O)Nc2cccc(N)c2)n1-c1ccccc1	5.74%
Cc1cccc(C(=O)OC(C)C(=O)NC2CCCc3ccccc32)c1O (stereo not drawn)	-10.7%
CCc1nc(C)cn1S(=O)(=O)c1cc([N+](=O)[O-])ccc1Cl	-98.5% (active)
COc1ccc(C2(CNC(=O)Cc3ccc(OC)c(OC)c3)CCCC2)cc1	-33.6%
COc1ccccc1OC(=O)c1ccc(C)c(S(=O)(=O)N2CCOCC2)c1	2.56%
CCN(Cc1nc2ccccc2c(=O)[nH]1)Cc1cc(=O)oc2cc(C)c(C)cc12	17.8%
Cc1c(NS(=O)(=O)c2ccc(Cl)cc2)c(=O)n(-c2ccccc2)n1C	8.64%
O=C(Nc1ccc2nc(SCCOc3ccccc3Cl)sc2c1)c1ccco1	-70% (active)
C/C(=N\NC(=O)c1ccoc1C)c1ccccc1O	-91.4% (active)
CCCC(NCC(=O)Nc1ccccc1C(=O)NC1CC1)c1ccccc1 (stereo not drawn)	-16.1%
COc1ccccc1CNCc1ccc(C(=O)O)s1	-9.76%
N#Cc1ccc(-c2cccs2)nc1SCc1ccc(Br)cc1	5.81%
CCC(=O)N1CCc2cc(S(=O)(=O)NC(C(=O)NCCc3ccc(C)cc3)C(C)C)ccc21 (stereo not drawn)	12.8%
CCOC(=O)[C@]12CCC=C1N(Cc1ccco1)C(=O)[C@H](CC(=O)N1CCSCC1)C2	-10.1%
CC(C)c1nc(SCC(=O)Nc2cccc(C(=O)O)c2)c2c3c(sc2n1)CCCC3	-5.06%
Cc1ccc(Nc2c(-c3ccc(C)s3)nc3ccccn23)cc1	74.5%
COC(=O)c1cc(NC(=O)CCS(=O)(=O)c2cc(Br)cc3c2N(C(=O)C2CC2)CC3)cc(C(=O)OC)c1	3.41%
COc1ccc(CCC(=O)N2CCN(S(=O)(=O)c3ccc(OC)cc3)CC2)cc1	-31.5%

SMILES	activity change, negative = inhibition
COc1cc(C)ccc1OCCSc1nc2ccc(NC(=O)c3ccc(C)cc3)cc2s1	24.3%
Cn1c(Cc2csc(N)n2)nnc1SC/C=C/c1ccccc1	-18.7%
Cn1c(/C(C#N)=C2/CCCCCN2)nc2ccccc21	-40%
COc1ccc(C(C#N)=C2C=CC(=NO)c3ccccc32)cc1	-90.8% (active)
Cc1nc(N2CCOCC2)sc1C(=O)NN	0%
Cc1cc(NC(=O)/C=C/C(=O)N(CC(=O)NC2CCCC2)c2ccc(F)cc2)no1	29.1%
COc1ccc(/C=C/c2nc(C#N)c(NCc3ccc(F)cc3)o2)cc1OC	9.25%
CCCOc1ccc(N2C(=O)CC(N(CCc3ccc(S(N)(=O)=O)cc3)C(C)=O)C2=O)cc1 (stereo not drawn)	29.6%
O=S(=O)(c1cccc2nonc12)N1CCN(c2cccc(Cl)c2)CC1	-25.7%
Cc1cc(NC(=O)C(C)SCC(=O)Nc2cccc(S(=O)(=O)N3CCCCCC3)c2)no1 (stereo not drawn)	-103% (active)
CCOC(=O)c1c(SCC(=O)Nc2cccc(C)c2C)nc(=O)[nH]c1C	-0.768%
CC1CCN(c2ccc3c(c2)S(=O)(=O)c2cc(C(=O)O)ccc2C3=O)CC1	22.6%
Cc1ccc(-c2nn3c(=O)cc(CN4CCN(S(=O)(=O)c5ccc(Cl)cc5)CC4)nc3s2)cc1	-1.44%
Cc1nc(Nc2ccc3c(c2)OCCO3)c2nnn(Cc3ccccc3Cl)c2n1	-91.8% (active)
CCc1ccc(-c2nc(SCC(=O)NC3CCCC3)n[nH]2)cc1	-90.7% (active)
Cc1cc(-c2ccccc2)n2nc(-c3ccccc3)cc2n1	-2.35%
COc1ccc(Cl)cc1N(C)C(=O)c1cc2c(=O)oc3ccc(C)cc3c2s1	-13.9%
Cc1nc(N2CCCCC2)sc1C=O	-68.8% (active)
NNC(=O)c1cnn(-c2ccccc2)c1C(F)(F)F	6.26%
Cc1nc2c(-c3ccccc3)c(C)nn2c(C)c1CCC(=O)NCCc1ccccc1	11.4%
CCCN(CC(=O)Nc1ccccc1C)C(=O)c1ccc2[nH]c3c(c2c1)CC(C)CC3 (stereo not drawn)	-61.3% (active)
CCS(=O)(=O)c1ncc(N(Cc2ccc(F)cc2)Cc2ccco2)c(C(=O)Nc2cc(C)ccc2C)n1	-29.7%
